# Inconclusive results are not listed. Entries that show only a call come without a potency. Active and inactive are the calls of the source. Unless noted, calls come from the whole dose curve; as a rule, active = well fitted curve in the direction sought with a large enough effect; inconclusive = small, poorly fitted or top-dose-only effect, or another doubt; inactive = no such curve, though single readings can be large; an effect the other way counts as inactive or inconclusive.
# How the values were obtained:
# [1] = qHTS Assay for Identification of Small Molecule Inducers of Hypoxia Response (AID 2120; active = well fitted curve in the direction sought with a large enough effect in the signal ratio, with a control signal flat, not every such curve was filed as active; the % refers to the signal ratio; note: potency is the fitted concentration of half-maximal effect)
# How it was run: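 Read-out: CCF4 FRET emission ratio 460nm/530nm (excitation 405nm), converted to %Activity, with AC50 fitted across a compound titration. ME-180 cells carried an HRE-driven beta-lactamase reporter; compound exposure 17 h, 37 degrees C.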
# [2] = qHTS Assay for Lipid Storage Modulators (AID 1519; calls by dose curve); conditions: Drosophila S3 cells, BODIPY lipid droplet/cell ratio, laser cytometry, cells loaded with oleic acid; for activity change, negative = inhibition: at 57.5 µM (top of the series)
# How it was run: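 Cells seeded at 5,000 per well were treated with compounds over a concentration series and loaded with oleic acid (400 uM, as added). Lipid droplet fluorescence (488 nm excitation, 500-530 nm channel) was read by laser-scanning cytometry and normalized to 20 uM Triacsin C.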
# [3] = biological target: DNA repair nuclease/redox regulator APEX1 (Homo sapiens) (UniProt P27695); assay: qHTS Validation Assay for Inhibitors of the Human Apurinic/apyrimidinic Endonuclease 1 (APE1) (AID 1705;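 note: TAMRA fluorescence gain over two minutes as APE1 cuts a quenched THF abasic duplex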)
# DNA repair nuclease/redox regulator APEX1 (Homo sapiens), sequence (P27695 whole entry, looked up): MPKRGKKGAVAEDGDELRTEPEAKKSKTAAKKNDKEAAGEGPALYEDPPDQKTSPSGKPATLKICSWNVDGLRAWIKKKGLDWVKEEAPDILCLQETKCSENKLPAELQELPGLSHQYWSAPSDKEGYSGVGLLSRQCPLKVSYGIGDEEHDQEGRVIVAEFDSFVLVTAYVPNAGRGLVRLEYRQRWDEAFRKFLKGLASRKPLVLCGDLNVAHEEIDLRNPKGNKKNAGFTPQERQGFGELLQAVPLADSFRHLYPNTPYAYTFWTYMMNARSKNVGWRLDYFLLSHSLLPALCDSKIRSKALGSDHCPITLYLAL
# How it was run: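 Read-out: TAMRA fluorescence (525 nm ex, 598 nm em) from cleavage of a quenched THF abasic-site duplex, 50 nM final; activity taken as intensity change between third and first of three reads 60 s apart.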
# [4] = Counterscreen for APE1 Inhibitors: Fluorescent Dye Displacement Validation Assay (AID 1707)
# How it was run: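 Counterscreen flags promiscuous DNA binders: compounds displacing ThO from duplex DNA (abasic THF site, 50 nM) reduce 540 nm emission (480 nm excitation). ThO 250 nM final; Tris-HCl pH 7.5 with NaCl, MgCl2 and Tween-20.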
# [5] = biological target: Endonuclease 4 (Escherichia coli (strain K12)) (UniProt P0A6C1); assay: Counterscreen for APE1 Inhibitors: qHTS Validation Assay for Inhibitors of Endonuclease IV (AID 1708)
# How it was run: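 Measured as reaction progress, the fluorescence gain between first and third kinetic reads after adding 50 nM TAMRA/BHQ-2 THF duplex to 2 nM enzyme preincubated 15 min with compound; 2 mM MgCl2, pH 7.5.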
# [6] = qHTS for differential inhibitors of proliferation of Plasmodium falciparum line 7G8 (AID 1815);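 note: parasite growth measured after three days of incubation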
# [7] = qHTS for differential inhibitors of proliferation of Plasmodium falciparum line D10 (AID 1877);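 note: parasites grown with compound for 72 h before DNA staining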
# [8] = qHTS for differential inhibitors of proliferation of Plasmodium falciparum line Dd2 (AID 1882); conditions: Potency: Plasmodium falciparum Dd2 proliferation inhibition;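 note: compound exposure of 72 h on infected erythrocytes; nearly all actives have a fitted effect of over 65% in size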
# How it was run: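 RBC culture, 0.3% parasitemia / 2.5% Hct final; cpd added by pin tool in DMSO; 72 h, 37 C, 5% CO2; lysis buffer + SYBR Green I, o/n RT dark; FI 485/535; norm. to artemisinin 0.29 uM and DMSO.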
# [9] = qHTS for differential inhibitors of proliferation of Plasmodium falciparum line HB3 (AID 1886); conditions: Potency: Plasmodium falciparum HB3 proliferation inhibition;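 note: parasites grown with compound for 72 h before SYBR Green readout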
# [10] = biological target: Ferritin light chain (Equus caballus) (UniProt P02791); assay: qHTS Validation Assay for Identification of Novel General Anesthetics (AID 2323)
# Ferritin light chain (Equus caballus), sequence (P02791 2-175 limits assumed): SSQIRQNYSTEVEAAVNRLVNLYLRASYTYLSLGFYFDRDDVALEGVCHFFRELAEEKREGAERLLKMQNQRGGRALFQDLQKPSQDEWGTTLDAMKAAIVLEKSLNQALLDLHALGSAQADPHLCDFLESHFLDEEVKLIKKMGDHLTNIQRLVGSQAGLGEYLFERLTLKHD
# How it was run: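 10 uM horse-spleen apoferritin + 1-AMA (50% saturated, PBS); cpd pin-transferred, 10 min RT. Ex 380/Em 535 nm endpoint. Activity normalized between free 1-AMA and 1-AMA/apoferritin; 4-parameter Hill fit of concentration-response.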
# [11] = biological target: ATP-dependent DNA helicase Q1 (Homo sapiens) (UniProt P46063); assay: qHTS Validation Assay for Inhibitors of RecQ-Like Dna Helicase 1 (RECQ1) (AID 2353)
# ATP-dependent DNA helicase Q1 (Homo sapiens), sequence (P46063 whole entry, looked up): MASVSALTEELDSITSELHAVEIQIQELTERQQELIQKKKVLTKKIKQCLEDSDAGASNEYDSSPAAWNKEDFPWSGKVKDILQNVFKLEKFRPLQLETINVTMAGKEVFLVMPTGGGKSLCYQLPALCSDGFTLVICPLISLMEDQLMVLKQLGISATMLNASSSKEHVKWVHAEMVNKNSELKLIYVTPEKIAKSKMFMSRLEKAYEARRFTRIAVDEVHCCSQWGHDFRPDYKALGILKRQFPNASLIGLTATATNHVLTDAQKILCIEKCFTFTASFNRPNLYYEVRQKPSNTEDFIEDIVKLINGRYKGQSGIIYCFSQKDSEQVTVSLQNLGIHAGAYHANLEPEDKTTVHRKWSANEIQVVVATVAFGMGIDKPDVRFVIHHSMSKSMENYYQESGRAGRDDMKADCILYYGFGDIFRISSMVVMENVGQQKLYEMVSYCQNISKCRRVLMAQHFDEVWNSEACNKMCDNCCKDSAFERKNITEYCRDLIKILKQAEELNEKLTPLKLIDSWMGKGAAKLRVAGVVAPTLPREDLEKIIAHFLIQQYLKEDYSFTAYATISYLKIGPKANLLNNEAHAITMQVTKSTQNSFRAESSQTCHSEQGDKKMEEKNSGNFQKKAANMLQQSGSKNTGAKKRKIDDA
# How it was run: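 RECQ1T1 50 nM; forked duplex (20 bp + 30-nt ss tails) 200 nM, ATP 2 mM final; pH 8.0, 2 mM MgCl2, 2.5 ug/ml poly(dI-dC); 15 min compound preincubation; discontinuous kinetic read over 2 h at RT.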
# [12] = Cytometric Cell-Based qHTS for Inhibitors of the mTORC1 Signaling Pathway in MEF (Tsc2-/-, p53-/-) Cells (AID 2660);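 note: Tsc2 and p53 null MEFs carrying empty vector with compound for 24 h; percent of cells above a phospho-rpS6 to PI ratio cutoff in each well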
# How it was run: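 Immunofluorescence qHTS of rpS6 Ser235/236 phosphorylation: MEFs (Tsc2-/-, p53-/-) treated 24 h, 37 C, in DMEM + 10% FBS. Alexa-488 signal normalized to PI count, referenced to rapamycin (7.5 nM) and DMSO; PI cell number recorded for viability.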
# [13] = High Content Imaging Cell-Based qHTS for Inhibitors of the mTORC1 Signaling Pathway in MEF (Tsc2-/-, p53-/-) Cells (AID 2666); conditions: at 38.3 µM (top of the series);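 note: percent of cells scored positive for phospho-rpS6 Ser235/236 immunostaining by imaging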
# How it was run: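 Inhibition of rpS6 phosphorylation is measured by immunofluorescence imaging in empty-vector Tsc2-/-, p53-/- mouse embryonic fibroblasts after 24 hrs compound exposure at 37 degree Celsius. Results are reported as % positive cells per well.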
# [14] = measured here: cell count channel max response
# [15] = measured here: lipid channel max response
smiles,measurement,setting,value
CCOC(C)OCC,Potency,[1],inactive
O.O.O.O.O.O.O.O=S(=O)([O-])[O-].[Co+2],Potency,[1],31.6 µM (active)
CC1=CCC2CC1C2(C)C (stereo not drawn),Potency,[1],inactive
CC[C@H]1OC(=O)[C@H](C)[C@@H](O[C@H]2C[C@@](C)(OC)[C@@H](O)[C@H](C)O2)[C@H](C)[C@@H](O[C@@H]2O[C@H](C)C[C@H](N(C)C)[C@H]2O)[C@](C)(O)C[C@@H](C)CN(C)[C@H](C)[C@@H](O)[C@]1(C)O,Potency,[1],inactive
CO,Potency,[1],inactive
ClC(Cl)Cl,Potency,[1],inactive
O=P(O)(O)O,Potency,[1],inactive
c1ccc2ccccc2c1,Potency,[1],inactive
C/C=C/C=C/C(=O)O,Potency,[1],inactive
Oc1cccc(O)c1O,Potency,[1],inactive
Nc1ncnc2c1ncn2[C@H]1CC[C@@H](CO)O1,"activity change, negative = inhibition",[2],1.8% (inactive)
same,max response,[2]; [14],3.29%
same,max response,[2]; [15],6.18%
same,Potency,[1],inactive
Oc1ccc(/C=C/c2cc(O)cc(O)c2)cc1,"activity change, negative = inhibition",[2],25.3% (inactive)
same,max response,[2]; [14],-23.2%
same,max response,[2]; [15],2.31%
same,outcome,[3],inactive
same,outcome,[4],inactive
same,outcome,[5],inactive
same,Potency,[6],inactive
same,outcome,[7],inactive
same,Potency,[8],inactive
same,Potency,[9],inactive
same,outcome,[10],inactive
same,outcome,[11],inactive
same,outcome,[12],inactive
same,outcome,[13],inactive
NC(N)=O,"activity change, negative = inhibition",[2],6.91% (inactive)
same,max response,[2]; [14],16.8%
same,max response,[2]; [15],28%
same,Potency,[1],inactive
CO/N=C(/C(=O)N[C@@H]1C(=O)N2C(C(=O)O)=C(COC(N)=O)CS[C@H]12)c1ccco1,Potency,[1],inactive
OCC(O)CO,Potency,[1],inactive
[O-][N+](=Nc1ccccc1)c1ccccc1,Potency,[1],inactive
CCCCO,Potency,[1],inactive
CC(C)(C)CC(C)(C)c1ccc(OCCO)cc1,Potency,[1],inactive
CC1=CC(=O)NS(=O)(=O)O1,Potency,[1],inactive
